Inconclusive results are not listed. Calls of active or inactive are those of the source. Unless noted, calls come from the whole dose curve; as a rule, active = well fitted curve in the direction sought with a large enough effect; inconclusive = small, poorly fitted or top-dose-only effect, or another doubt; inactive = no such curve, though single readings can be large; an effect the other way counts as inactive or inconclusive.
What was measured:
[1] = molecular target: ATP-dependent 6-phosphofructokinase (Trypanosoma brucei brucei) (UniProt O15648); assay: qHTS Assay to Find Inhibitors of T. brucei phosphofructokinase: hit validation (AID 492961);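 note: luminescence reports ADP formed as PFK phosphorylates fructose-6-phosphate with ATP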
Chain of ATP-dependent 6-phosphofructokinase (Trypanosoma brucei brucei) (O15648 whole entry, looked up): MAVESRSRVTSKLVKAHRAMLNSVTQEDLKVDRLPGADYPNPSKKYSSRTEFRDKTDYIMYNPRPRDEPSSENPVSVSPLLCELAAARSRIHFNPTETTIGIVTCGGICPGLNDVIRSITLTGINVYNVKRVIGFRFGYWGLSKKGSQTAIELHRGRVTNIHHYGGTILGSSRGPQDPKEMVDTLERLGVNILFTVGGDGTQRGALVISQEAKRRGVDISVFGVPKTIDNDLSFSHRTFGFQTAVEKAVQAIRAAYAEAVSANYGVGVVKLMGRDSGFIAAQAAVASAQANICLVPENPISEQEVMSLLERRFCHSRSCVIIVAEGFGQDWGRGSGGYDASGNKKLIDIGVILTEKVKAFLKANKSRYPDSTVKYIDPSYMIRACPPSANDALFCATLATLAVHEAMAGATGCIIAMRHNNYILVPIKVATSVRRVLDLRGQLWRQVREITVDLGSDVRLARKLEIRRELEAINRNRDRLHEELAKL
Outline: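 In this biochemical qHTS validation, titrated compounds were tested against 1.25 nM PFK with 0.1 mM ATP and 0.5 mM F6P. Percent activity came from controls lacking or containing enzyme.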

[2] = molecular target: Ubiquitin carboxyl-terminal hydrolase 1 (Homo sapiens) (UniProt O94782); assay: Inhibitors of USP1/UAF1: Pilot qHTS (AID 504865);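 note: rhodamine fluorescence freed from ubiquitin-rhodamine substrate followed over time; top concentration of the series differs between compounds; nearly all actives have a fitted effect of over 35% in size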
Chain of Ubiquitin carboxyl-terminal hydrolase 1 (Homo sapiens) (O94782 whole entry, looked up): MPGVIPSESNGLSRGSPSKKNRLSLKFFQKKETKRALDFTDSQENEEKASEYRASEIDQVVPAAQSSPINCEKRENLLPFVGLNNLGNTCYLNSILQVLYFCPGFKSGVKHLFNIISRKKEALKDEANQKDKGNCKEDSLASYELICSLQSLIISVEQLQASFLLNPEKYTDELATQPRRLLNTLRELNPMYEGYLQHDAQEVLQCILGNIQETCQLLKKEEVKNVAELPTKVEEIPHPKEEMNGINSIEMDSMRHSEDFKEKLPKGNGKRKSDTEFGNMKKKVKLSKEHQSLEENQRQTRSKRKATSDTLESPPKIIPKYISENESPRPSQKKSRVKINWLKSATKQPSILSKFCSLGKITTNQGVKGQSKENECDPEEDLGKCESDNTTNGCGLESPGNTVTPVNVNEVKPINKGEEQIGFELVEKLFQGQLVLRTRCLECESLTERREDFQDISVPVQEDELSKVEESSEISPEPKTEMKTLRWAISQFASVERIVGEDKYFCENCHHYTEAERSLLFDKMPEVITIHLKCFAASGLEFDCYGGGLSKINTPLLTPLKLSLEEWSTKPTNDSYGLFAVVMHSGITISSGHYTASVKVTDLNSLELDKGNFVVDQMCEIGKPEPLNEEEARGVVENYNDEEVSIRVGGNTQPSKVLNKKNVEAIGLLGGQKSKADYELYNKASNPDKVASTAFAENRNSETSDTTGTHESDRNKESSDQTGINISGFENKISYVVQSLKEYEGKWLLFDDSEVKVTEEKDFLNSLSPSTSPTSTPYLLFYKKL
Outline: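 Enzyme-free wells gave the negative control, while test wells held 1nM USP1/UAF1 preincubated with compound for 15 min at room temperature. Ub-Rho at 150nM final started the reaction, and fluorescence at 480/540 nm was recorded kinetically.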

[3] = molecular target: Luciferin 4-monooxygenase (Photinus pyralis) (UniProt P08659); assay: Biochemical firefly luciferase enzyme assay for NPC (AID 624030);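 note: purified P. pyralis luciferase at 10 nM with luciferin and ATP substrate; nearly all actives have a fitted effect of over 70% in size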
Chain of Luciferin 4-monooxygenase (Photinus pyralis) (P08659 whole entry, looked up): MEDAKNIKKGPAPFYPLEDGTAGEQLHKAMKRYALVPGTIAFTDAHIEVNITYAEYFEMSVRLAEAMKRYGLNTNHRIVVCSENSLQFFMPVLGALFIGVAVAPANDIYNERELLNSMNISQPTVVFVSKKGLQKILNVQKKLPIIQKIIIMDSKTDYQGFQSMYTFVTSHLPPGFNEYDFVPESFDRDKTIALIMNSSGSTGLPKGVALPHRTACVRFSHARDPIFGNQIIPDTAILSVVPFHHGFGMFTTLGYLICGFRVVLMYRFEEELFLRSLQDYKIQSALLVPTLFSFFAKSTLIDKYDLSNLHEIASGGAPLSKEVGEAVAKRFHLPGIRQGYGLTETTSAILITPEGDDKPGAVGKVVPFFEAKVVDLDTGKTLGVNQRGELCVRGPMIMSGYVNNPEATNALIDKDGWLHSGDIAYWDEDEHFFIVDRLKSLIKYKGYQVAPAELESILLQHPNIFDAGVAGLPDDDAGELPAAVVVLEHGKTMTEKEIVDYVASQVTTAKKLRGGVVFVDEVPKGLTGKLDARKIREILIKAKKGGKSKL
Outline: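 Direct inhibition of firefly luciferase enzyme (10 nM final, 50 mM Tris Acetate) assessed by luminescence within 5 minutes. Percent activity scaled between DMSO and PTC124 positive control, with concentration-effect curves classified by fit quality and response.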

[4] = S16 Schwann cell PMP22 intronic element firefly luciferase assay (AID 624032); note: potency is the fitted concentration of half-maximal effect; nearly all actives have a fitted effect of over 30% in size
Outline: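 Luciferase reporter of PMP22 intronic-element expression in stably transfected S16 rat Schwann cells, read by ONE-Glo luminescence after 24 h compound exposure at 37 C. Activity scaled between DMSO (0%) and positive-control PTC124; concentration-effect curves quality-classified.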

[5] = S16 Schwann cell PMP22 intronic element beta-lactamase assay (AID 624044; calls by dose curve; note: potency is the fitted concentration of half-maximal effect; nearly all actives have a fitted effect of over 15% in size)
Outline: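 Rat S16 Schwann cells with beta-Lac driven by a PMP22 intronic element, compound-treated 24 h at 37 °C. LiveBLAzer FRET B/G read: 460 nm normalized to potassium clavulanate vs DMSO; 535 nm FRET as viability; concentration-effect curves classified.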

Furin (Homo sapiens) = Furin (Homo sapiens) (UniProt P09958); assay: Furin counterscreen qHTS for Zika virus inhibitors (AID 1347149);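 note: purified recombinant full-length human furin enzyme at 5 nM; fluorescence gain from furin cutting a BOC-RVRR-AMC peptide substrate over 15 min; top concentration of the series differs between compounds; nearly all actives have a fitted effect of over 70% in size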
Chain of Furin (Homo sapiens) (P09958 whole entry, looked up): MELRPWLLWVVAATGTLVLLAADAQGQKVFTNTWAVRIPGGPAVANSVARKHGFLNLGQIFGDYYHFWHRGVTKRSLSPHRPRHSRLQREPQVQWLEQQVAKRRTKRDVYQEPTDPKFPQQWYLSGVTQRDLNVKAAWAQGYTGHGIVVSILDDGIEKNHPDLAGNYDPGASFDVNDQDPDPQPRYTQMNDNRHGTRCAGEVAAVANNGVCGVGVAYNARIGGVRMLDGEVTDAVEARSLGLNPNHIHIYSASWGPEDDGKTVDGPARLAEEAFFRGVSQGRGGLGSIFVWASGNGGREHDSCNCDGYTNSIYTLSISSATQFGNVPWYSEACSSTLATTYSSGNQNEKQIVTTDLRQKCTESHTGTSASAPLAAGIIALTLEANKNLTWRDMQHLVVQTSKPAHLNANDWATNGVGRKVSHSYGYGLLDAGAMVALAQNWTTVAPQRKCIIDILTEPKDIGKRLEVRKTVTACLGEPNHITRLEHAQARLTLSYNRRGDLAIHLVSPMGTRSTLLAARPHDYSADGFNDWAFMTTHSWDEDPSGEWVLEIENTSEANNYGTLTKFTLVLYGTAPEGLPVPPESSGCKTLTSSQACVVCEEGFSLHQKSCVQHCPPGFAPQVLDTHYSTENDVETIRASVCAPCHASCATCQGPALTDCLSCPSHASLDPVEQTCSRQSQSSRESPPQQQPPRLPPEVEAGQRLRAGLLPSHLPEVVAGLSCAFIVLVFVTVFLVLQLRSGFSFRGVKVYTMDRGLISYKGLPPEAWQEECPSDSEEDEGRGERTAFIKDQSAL
Outline: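 Fluorogenic cleavage of BOC-RVRR-AMC (2 microM final, Km ~15 µM) was monitored (ex 340, em 450 nm) at 37C after 15 min RT preincubation of 5 nM furin with compounds in HEPES pH 7.0 buffer with CaCl2 and Triton X-100. Percent inhibition was fitted to a 4-parameter Hill curve.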

[6] = test system: Zika virus NS2B-NS3 protease (unlinked); assay: Optimization of GU AMC qHTS for Zika virus inhibitors: Unlinked NS2B-NS3 protease assay (AID 1347151); note: nearly all actives have a fitted effect of over 80% in size
Outline: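 In this qHTS, compounds acted on 25 nM unlinked Zika NS2B–NS3 in pH 8.0 Tris/Tween buffer. Cleavage of an AMC peptide ran 15 min at room temperature, to about 20% conversion.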

[7] = Vero cells viability qHTS for Zika virus inhibitors (AID 1347167)
Outline: (§1)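 Compounds were tested in concentration series on cells grown in DMEM containing 4% FBS. After 24 to 48 hours, cellular ATP was measured by luminescence with CellTiter Glo.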

[8] = HepG2 cells viability qHTS for Zika virus inhibitors (AID 1347168); note: potency is the fitted concentration of half-maximal effect
Outline: as §1

[9] = Tertiary RLuc qRT-PCR qHTS assay for Zika virus inhibitors (AID 1347169); note: potency is the fitted concentration of half-maximal effect; nearly all actives have a fitted effect of over 55% in size
Outline: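 Inhibition of ZIKV-RLuc replication in Vero cells, read as Renilla luminescence 1-1.5 hrs after live-cell substrate addition, following 48-72 hrs infection at MOI 1-2 in presence of compound.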

[10] = qHTS profiling for inhibitors of Plasmodium falciparum proliferation (AID 504749); note: potency is the fitted concentration of half-maximal effect; nearly all actives have a fitted effect of over 60% in size; details: P. falciparum in erythrocytes, SYBR Green DNA, 72 h
Outline: (§2)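 Three-day growth assay of blood-stage parasites in erythrocytes (0.3% parasitemia, 2.5% hematocrit) at 37 C, 5% CO2, quantified by SYBR Green DNA staining after overnight detergent lysis.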

3D7 = assay: as above; details: P. falciparum in erythrocytes, SYBR Green DNA, 72 h; series mostly up to 28.7 µM
Outline: as §2

7G8 = assay: as above; details: P. falciparum in erythrocytes, SYBR Green DNA, 72 h; series mostly up to 28.7 µM
Outline: as §2

AA1029 = assay: as above; details: P. falciparum in erythrocytes, SYBR Green DNA, 72 h; series mostly up to 28.7 µM
Outline: as §2

AS120 = assay: as above; details: P. falciparum in erythrocytes, SYBR Green DNA, 72 h; series mostly up to 28.7 µM
Outline: as §2

ATS189 = assay: as above; details: P. falciparum in erythrocytes, SYBR Green DNA, 72 h; series mostly up to 28.7 µM
Outline: as §2

ATS95 = assay: as above; details: P. falciparum in erythrocytes, SYBR Green DNA, 72 h; series mostly up to 28.7 µM
Outline: as §2

C2A = assay: as above; details: P. falciparum in erythrocytes, SYBR Green DNA, 72 h; series mostly up to 28.7 µM
Outline: as §2

CP185 = assay: as above; details: P. falciparum in erythrocytes, SYBR Green DNA, 72 h; series mostly up to 28.7 µM
Outline: as §2

CP191 = assay: as above; details: P. falciparum in erythrocytes, SYBR Green DNA, 72 h; series mostly up to 28.7 µM
Outline: as §2

CP192 = assay: as above; details: P. falciparum in erythrocytes, SYBR Green DNA, 72 h; series mostly up to 28.7 µM
Outline: as §2

CP194 = assay: as above; details: P. falciparum in erythrocytes, SYBR Green DNA, 72 h; series mostly up to 28.7 µM
Outline: as §2

CP201 = assay: as above; details: P. falciparum in erythrocytes, SYBR Green DNA, 72 h; series mostly up to 28.7 µM
Outline: as §2

CP203 = assay: as above; details: P. falciparum in erythrocytes, SYBR Green DNA, 72 h; series mostly up to 28.7 µM
Outline: as §2

CP211 = assay: as above; details: P. falciparum in erythrocytes, SYBR Green DNA, 72 h; series mostly up to 28.7 µM
Outline: as §2

CP215 = assay: as above; details: P. falciparum in erythrocytes, SYBR Green DNA, 72 h; series mostly up to 28.7 µM
Outline: as §2

CP217 = assay: as above; details: P. falciparum in erythrocytes, SYBR Green DNA, 72 h; series mostly up to 28.7 µM
Outline: as §2

CP237 = assay: as above; details: P. falciparum in erythrocytes, SYBR Green DNA, 72 h; series mostly up to 28.7 µM
Outline: as §2

CP238 = assay: as above; details: P. falciparum in erythrocytes, SYBR Green DNA, 72 h; series mostly up to 28.7 µM
Outline: as §2

CP247 = assay: as above; details: P. falciparum in erythrocytes, SYBR Green DNA, 72 h; series mostly up to 28.7 µM
Outline: as §2

CP250 = assay: as above; details: P. falciparum in erythrocytes, SYBR Green DNA, 72 h; series mostly up to 28.7 µM
Outline: as §2

CP252 = assay: as above; details: P. falciparum in erythrocytes, SYBR Green DNA, 72 h; series mostly up to 28.7 µM
Outline: as §2

CP256 = assay: as above; details: P. falciparum in erythrocytes, SYBR Green DNA, 72 h; series mostly up to 28.7 µM
Outline: as §2

CP260 = assay: as above; details: P. falciparum in erythrocytes, SYBR Green DNA, 72 h; series mostly up to 28.7 µM
Outline: as §2

Measured: Potency

CC(C)C[C@@H](NC(=O)[C@H](Cc1ccccc1)NC(=O)c1cnccn1)B(O)O
active: [4] 3.6 nM | [5] 12.6 nM | [8] 42.6 nM | [9] 26.9 nM | [10]; parasite line A 89.1 nM | [10]; parasite line B 63.1 nM | 3D7 126 nM | 7G8 31.6 nM | AA1029 70.8 nM | AS120 100 nM | ATS189 112 nM | ATS95 56.2 nM | C2A 126 nM | CP185 112 nM | CP191 89.1 nM | CP192 151 nM | CP194 426 nM | CP201 601 nM | CP203 169 nM | CP211 757 nM | CP215 536 nM | CP217 126 nM | CP237 79.4 nM | CP238 112 nM | CP247 126 nM | CP250 100 nM | CP252 89.1 nM | CP256 126 nM | CP260 112 nM
inactive: [1] | [2] | [3] | Furin (Homo sapiens) | [6] | [7]

Source: PubChem BioAssay (NCATS)
